Results published in the supplement of paper PMC10849652.
About 7,900 targets were measured; listed, in parts, are those with a hit and a random draw of the rest. About 0.6% of all pairs of compound and target were hits. Values without a mark were called inactive.

Key:
Experiment in all cases: log2 fold change, soluble protein after heating vs DMSO (PISA); higher = thermal stabilisation; K562 cells, 10 uM, 30 min; active = over 0.2 and 3.5 SD of the protein, either way, in both replicates (recomputed)
[1] = compound: C1COCCN1CCN2C3=CC=CC=C3N=C2NC(=O)C4=CC(=CC=C4)[N+](=O)[O-] [IRAK-1-4 Inhibitor I]
Method in brief: (§1)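 Soluble protein was defined as the supernatant after 21,000xg for 90 min. It came from K562 cells at 2×10^6 cells/mL given 10 μM compound for 30 min, heated in aliquots for 3 min across 48°C-58°C, pooled, and extracted in PBS with 0.5% NP-40 at 4°C, and was quantified by TMTpro 16plex LC-MS/MS with equalised channel sums. Thermal stability against control samples, from duplicates, is reported as log2 fold change.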

[2] = compound: C=CC(=O)N1CCC[C@@H](n2nc(-c3ccc(Oc4ccccc4)cc3)c3c(N)ncnc32)C1 [ibrutinib]
Method in brief: as §1

[3] = compound: CC(=O)c1cnc2ccc(-c3cc(Cl)c(O)c(Cl)c3)nc2c1N[C@H]1CC[C@H](CN(C)C)CC1
Method in brief: as §1

[4] = compound: CC(C)(C)Cn1c(N)nc2ccc(-c3[nH]c(C(C)(C)C)nc3-c3ccc(F)cc3)nc21 [ralimetinib]
Method in brief: as §1

[5] = compound: CC(C)(O)CC(=O)NCCn1ccc2ncnc(Nc3ccc(Oc4cccc(C(F)(F)F)c4)c(Cl)c3)c21
Method in brief: as §1

[6] = compound: CC(C)C1=C2N=C(C=C(N2N=C1)NCC3=CC=CC=C3)NCCCCCCN
Method in brief: as §1

[7] = compound: CC(C)C[C@@H](C=O)NC(=O)[C@H](CC(C)C)NC(=O)[C@H](CC(C)C)NC(=O)OCc1ccccc1
Method in brief: as §1

[8] = compound: CC(C)N(C[C@H]1O[C@@H](n2cnc3c(N)ncnc32)[C@H](O)[C@@H]1O)[C@H]1C[C@@H](CCc2nc3cc(C(C)(C)C)ccc3[nH]2)C1 [pinometostat]
Method in brief: as §1

[9] = compound: CC1=C(C(CC(=O)N1)C2=CC=C(C=C2)C(F)(F)F)C(=O)NC3=C(C=C4C(=C3)C=NN4)F
Method in brief: as §1

[10] = compound: CC1=C(C2=C(C=C1)C(=O)C3=CC=CC=C3N2CCCN)C
Method in brief: as §1

[11] = compound: CC1=C(C=C(C=C1)NC(=O)C2=CC(=CC=C2)C(C)(C)C#N)NC3=CC4=C(C=C3)N=CN(C4=O)C
Method in brief: as §1

[12] = compound: CC1=C(C=C(C=C1)NC(=O)C2=CC(=CC=C2)N(C)C)NC(=O)C3=CC=C(C=C3)O
Method in brief: as §1

[13] = compound: CC1=CC=C(C=C1)SC2=C3C=C(SC3=CN=C2)C(=O)N
Method in brief: as §1

[14] = compound: CC1=NC(=CC=C1)C2=C(N=C(N2)C(C)(C)C)C3=CC4=NC=CN=C4C=C3
Method in brief: as §1

[15] = compound: CCCCN(Cc1ccc(C(=O)NO)cc1)C(=O)Nc1ccccc1 [Nexturastat A]
Method in brief: as §1

[16] = compound: CCCS(=O)(=O)Nc1ccc(F)c(C(=O)c2c[nH]c3ncc(-c4ccc(Cl)cc4)cc23)c1F [vemurafenib]
Method in brief: as §1

[17] = compound: CCCS(=O)(=O)Nc1ccc(F)c(C(=O)c2c[nH]c3ncc(Cl)cc23)c1F
Method in brief: as §1

[18] = compound: CCCc1cc(C)[nH]c(=O)c1CNC(=O)c1cc(-c2ccnc(N3CCN(C)CC3)c2)cc2c1cnn2C(C)C
Method in brief: as §1

[19] = compound: CCN(CC)Cc1ccc2cc(COC(=O)Nc3ccc(C(=O)NO)cc3)ccc2c1 [givinostat]
Method in brief: as §1

[20] = compound: CCN(CCCOc1ccc2c(Nc3cc(CC(=O)Nc4cccc(F)c4)[nH]n3)ncnc2c1)CCOP(=O)(O)O [barasertib]
Method in brief: as §1

UniProt Q9Y6E2, sequence (Q9Y6E2 whole entry, looked up): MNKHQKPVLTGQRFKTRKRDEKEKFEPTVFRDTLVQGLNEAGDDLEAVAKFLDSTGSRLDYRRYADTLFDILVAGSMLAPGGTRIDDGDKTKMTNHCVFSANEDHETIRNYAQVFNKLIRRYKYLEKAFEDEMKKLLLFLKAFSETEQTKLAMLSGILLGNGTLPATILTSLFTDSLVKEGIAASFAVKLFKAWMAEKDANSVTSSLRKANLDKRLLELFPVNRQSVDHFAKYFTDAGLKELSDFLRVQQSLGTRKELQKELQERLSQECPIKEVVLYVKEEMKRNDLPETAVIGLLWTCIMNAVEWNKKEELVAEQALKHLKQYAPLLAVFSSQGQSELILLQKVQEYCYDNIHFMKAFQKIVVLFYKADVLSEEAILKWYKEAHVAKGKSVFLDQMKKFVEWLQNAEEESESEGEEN
UniProt P35612, sequence (P35612 whole entry, looked up): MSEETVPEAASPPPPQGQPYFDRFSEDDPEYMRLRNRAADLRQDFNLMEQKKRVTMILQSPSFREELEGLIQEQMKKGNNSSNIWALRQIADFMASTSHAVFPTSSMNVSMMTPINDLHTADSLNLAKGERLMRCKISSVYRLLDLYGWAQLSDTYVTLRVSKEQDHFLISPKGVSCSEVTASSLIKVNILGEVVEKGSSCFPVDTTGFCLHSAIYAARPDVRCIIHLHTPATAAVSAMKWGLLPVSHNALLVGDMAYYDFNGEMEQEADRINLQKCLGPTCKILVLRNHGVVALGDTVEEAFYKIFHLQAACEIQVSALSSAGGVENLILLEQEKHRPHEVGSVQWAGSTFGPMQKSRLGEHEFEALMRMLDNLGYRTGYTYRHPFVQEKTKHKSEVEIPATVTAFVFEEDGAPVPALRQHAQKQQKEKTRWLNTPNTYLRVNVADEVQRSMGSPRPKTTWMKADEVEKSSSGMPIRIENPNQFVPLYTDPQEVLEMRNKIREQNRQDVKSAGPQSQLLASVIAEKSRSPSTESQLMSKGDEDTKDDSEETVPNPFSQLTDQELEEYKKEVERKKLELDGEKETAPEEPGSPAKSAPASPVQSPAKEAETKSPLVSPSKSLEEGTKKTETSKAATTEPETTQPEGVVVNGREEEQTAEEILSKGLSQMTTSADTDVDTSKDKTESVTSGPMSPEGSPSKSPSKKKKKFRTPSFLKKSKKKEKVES
UniProt O95573, sequence (O95573 whole entry, looked up): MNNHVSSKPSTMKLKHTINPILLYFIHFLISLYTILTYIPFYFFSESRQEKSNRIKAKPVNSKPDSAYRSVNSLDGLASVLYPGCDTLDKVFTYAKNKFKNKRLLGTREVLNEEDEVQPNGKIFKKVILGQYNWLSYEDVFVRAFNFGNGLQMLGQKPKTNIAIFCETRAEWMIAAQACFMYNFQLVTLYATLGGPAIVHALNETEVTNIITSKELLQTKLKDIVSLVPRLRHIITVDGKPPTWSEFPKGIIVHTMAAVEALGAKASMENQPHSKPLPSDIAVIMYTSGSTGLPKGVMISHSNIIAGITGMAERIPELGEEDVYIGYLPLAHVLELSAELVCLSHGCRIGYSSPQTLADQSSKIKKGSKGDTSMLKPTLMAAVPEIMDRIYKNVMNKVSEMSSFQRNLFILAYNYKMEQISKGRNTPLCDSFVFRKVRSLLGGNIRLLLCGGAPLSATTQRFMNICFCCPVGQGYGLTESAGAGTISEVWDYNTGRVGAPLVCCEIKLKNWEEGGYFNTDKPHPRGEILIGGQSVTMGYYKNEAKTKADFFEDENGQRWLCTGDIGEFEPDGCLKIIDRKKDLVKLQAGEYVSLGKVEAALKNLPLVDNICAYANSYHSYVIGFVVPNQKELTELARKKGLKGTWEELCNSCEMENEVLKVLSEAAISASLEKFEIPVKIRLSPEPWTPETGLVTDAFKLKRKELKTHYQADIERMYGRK
UniProt P52895, sequence (P52895 whole entry, looked up): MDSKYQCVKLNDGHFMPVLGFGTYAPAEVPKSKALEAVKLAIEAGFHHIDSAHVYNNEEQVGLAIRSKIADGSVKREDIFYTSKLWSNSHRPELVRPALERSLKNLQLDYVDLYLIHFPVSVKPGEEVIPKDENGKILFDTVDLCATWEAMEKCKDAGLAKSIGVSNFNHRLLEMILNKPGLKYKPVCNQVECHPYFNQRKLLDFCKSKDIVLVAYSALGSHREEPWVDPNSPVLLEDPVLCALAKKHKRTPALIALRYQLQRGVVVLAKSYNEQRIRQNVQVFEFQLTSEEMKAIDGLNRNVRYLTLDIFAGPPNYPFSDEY
UniProt Q9H7F0, sequence (Q9H7F0 whole entry, looked up): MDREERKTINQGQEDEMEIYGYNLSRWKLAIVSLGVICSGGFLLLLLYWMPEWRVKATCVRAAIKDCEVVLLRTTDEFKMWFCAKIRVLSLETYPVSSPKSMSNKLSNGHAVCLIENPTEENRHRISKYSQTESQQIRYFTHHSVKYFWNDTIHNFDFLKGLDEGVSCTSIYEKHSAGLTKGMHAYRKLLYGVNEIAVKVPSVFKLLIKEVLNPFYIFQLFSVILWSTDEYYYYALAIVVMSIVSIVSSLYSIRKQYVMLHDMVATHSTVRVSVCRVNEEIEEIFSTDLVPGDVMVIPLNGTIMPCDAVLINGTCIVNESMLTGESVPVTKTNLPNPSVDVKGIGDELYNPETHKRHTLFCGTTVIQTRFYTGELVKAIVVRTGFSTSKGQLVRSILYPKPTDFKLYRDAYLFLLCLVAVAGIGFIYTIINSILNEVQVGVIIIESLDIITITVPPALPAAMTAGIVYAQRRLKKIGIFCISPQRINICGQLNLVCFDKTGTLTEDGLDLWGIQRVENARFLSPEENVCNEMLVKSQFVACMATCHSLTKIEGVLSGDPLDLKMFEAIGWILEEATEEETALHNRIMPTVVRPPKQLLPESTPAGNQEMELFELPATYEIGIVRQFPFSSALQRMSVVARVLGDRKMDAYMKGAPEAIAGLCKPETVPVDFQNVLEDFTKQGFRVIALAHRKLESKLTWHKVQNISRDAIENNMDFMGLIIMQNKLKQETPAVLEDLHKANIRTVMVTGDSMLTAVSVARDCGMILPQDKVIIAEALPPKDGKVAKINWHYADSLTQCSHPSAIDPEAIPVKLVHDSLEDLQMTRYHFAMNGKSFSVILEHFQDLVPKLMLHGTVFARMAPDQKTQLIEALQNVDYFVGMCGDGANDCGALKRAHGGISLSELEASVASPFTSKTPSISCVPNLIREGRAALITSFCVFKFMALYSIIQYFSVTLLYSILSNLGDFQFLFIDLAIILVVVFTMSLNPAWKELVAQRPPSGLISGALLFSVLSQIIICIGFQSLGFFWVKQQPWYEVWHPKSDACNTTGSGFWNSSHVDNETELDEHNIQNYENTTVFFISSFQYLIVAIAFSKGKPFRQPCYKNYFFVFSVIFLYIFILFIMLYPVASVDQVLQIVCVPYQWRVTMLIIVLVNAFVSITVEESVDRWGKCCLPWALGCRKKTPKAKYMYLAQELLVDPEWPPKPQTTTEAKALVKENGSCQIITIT
UniProt P08243, sequence (P08243 whole entry, looked up): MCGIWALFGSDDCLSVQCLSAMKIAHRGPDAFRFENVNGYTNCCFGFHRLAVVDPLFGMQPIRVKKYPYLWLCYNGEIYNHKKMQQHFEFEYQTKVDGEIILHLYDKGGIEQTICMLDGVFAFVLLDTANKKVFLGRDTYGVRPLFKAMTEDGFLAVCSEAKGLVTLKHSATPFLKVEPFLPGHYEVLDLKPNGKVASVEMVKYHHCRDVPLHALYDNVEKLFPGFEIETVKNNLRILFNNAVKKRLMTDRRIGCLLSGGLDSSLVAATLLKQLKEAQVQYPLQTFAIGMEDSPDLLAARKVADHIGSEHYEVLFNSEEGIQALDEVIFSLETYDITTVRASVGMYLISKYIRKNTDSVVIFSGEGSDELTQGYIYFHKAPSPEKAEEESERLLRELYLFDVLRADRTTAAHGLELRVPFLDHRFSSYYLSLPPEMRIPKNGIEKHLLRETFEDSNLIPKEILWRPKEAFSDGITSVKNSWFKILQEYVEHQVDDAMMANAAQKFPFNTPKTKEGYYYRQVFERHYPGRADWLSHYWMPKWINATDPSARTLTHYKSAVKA
UniProt P05091, sequence (P05091 whole entry, looked up): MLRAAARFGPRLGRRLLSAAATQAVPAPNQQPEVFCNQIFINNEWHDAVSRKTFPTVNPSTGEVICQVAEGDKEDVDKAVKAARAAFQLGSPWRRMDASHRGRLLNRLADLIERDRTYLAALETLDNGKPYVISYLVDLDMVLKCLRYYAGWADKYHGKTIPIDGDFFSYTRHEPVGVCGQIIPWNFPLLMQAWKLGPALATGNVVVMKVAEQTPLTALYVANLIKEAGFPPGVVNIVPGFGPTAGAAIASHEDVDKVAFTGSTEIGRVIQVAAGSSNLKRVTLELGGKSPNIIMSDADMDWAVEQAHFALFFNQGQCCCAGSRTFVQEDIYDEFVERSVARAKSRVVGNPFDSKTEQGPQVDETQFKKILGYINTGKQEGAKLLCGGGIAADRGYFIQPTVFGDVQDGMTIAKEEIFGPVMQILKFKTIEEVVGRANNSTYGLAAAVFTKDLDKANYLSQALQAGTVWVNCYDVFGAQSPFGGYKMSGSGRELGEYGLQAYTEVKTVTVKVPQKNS
UniProt Q99943, sequence (Q99943 whole entry, looked up): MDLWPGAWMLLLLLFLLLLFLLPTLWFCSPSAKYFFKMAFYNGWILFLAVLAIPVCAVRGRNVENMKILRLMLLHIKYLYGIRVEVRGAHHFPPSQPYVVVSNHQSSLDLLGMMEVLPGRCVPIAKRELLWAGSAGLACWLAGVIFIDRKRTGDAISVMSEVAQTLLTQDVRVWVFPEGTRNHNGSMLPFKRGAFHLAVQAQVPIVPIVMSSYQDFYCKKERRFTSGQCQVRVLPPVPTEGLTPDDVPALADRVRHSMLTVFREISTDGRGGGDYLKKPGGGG

Row | Target | log2 fold change [1] | log2 fold change [2] | log2 fold change [3] | log2 fold change [4] | log2 fold change [5] | log2 fold change [6] | log2 fold change [7] | log2 fold change [8] | log2 fold change [9] | log2 fold change [10] | log2 fold change [11] | log2 fold change [12] | log2 fold change [13] | log2 fold change [14] | log2 fold change [15] | log2 fold change [16] | log2 fold change [17] | log2 fold change [18] | log2 fold change [19] | log2 fold change [20]
1 | ADD2 (UniProt P35612) | 0.04 | 0.009 | -0.172 | -0.021 | -0.004 | 0.042 | -0.024 | -0.015 | 0.01 | 0.029 | -0.014 | 0.018 | -0.01 | 0.002 | 0.026 | -0.03 | -0.002 | 0.01 | -0.007 | -0.011
2 | AFDN isoform 5 (UniProt P55196) | -0.018 | -0.012 | -0.19 | -0.002 | -0.125 | -0.082 | 0.01 | 0.004 | 0.007 | 0.049 | -0.031 | -0.049 | 0 | 0.087 | -0.033 | 0.021 | 0.023 | 0.007 | 0.062 | 0.015
3 | AKR1C2 (UniProt P52895) | -0.218 | 0.006 | -0.043 | -0.015 | 0.099 | -0.16 | -0.043 | 0.049 | 0.008 | -0.063 | -0.153 | -0.222 | -0.166 | -0.077 | 0.205 | -0.046 | -0.179 | 0.024 | 0.159 | -0.018
4 | BYSL (UniProt Q13895) | -0.115 | -0.054 | 0.043 | 0.051 | -0.11 | -0.109 | 0.092 | 0.118 | -0.007 | -0.495 (active) | 0.04 | -0.042 | -0.01 | 0.016 | 0.14 | 0.079 | 0.032 | -0.024 | 0.167 | 0.014
5 | AUP1 (UniProt Q9Y679) | 0.035 | -0.026 | 0.003 | 0.007 | -0.164 | -0.482 (active) | -0.033 | 0.011 | -0.036 | 0.08 | 0.054 | 0.021 | 0.009 | -0.005 | -0.048 | 0.121 | 0.058 | -0.056 | 0.028 | 0.06
6 | ASNS (UniProt P08243) | 0.046 | 0.015 | 0.006 | -0.033 | -0.029 | 0.017 | -0.003 | -0.034 | -0.007 | -0.007 | 0.008 | 0.007 | 0.026 | 0.025 | -0.045 | 0.007 | 0.013 | 0 | -0.004 | -0.004
7 | ACSL3 (UniProt O95573) | 0 | -0.001 | -0.035 | -0.009 | -0.086 | -0.025 | -0.009 | -0.004 | 0.023 | 0.035 | 0.005 | -0.051 | 0.1 | 0.029 | 0.008 | 0 | 0.038 | -0.016 | 0.032 | 0.039
8 | APOB (UniProt P04114) | 0.042 | -0.012 | 0.045 | -0.239 | -0.295 | -0.438 | 0.403 | -0.171 | 0.066 | 0.021 | -0.039 | 0.134 | 0.146 | 0.032 | -0.049 | -0.006 | 0.095 | -0.853 (active) | 0.074 | -0.012
9 | ATP13A3 (UniProt Q9H7F0) | 0.043 | -0.005 | 0.004 | -0.032 | -0.136 | -0.199 | 0.073 | -0.007 | 0.042 | -0.035 | 0.027 | 0.031 | -0.068 | 0.012 | -0.042 | -0.014 | -0.02 | -0.076 | 0.025 | -0.001
10 | AGPS (UniProt O00116) | 0.025 | -0.005 | -0.028 | 0.007 | -0.008 | -0.123 | -0.025 | -0.041 | -0.025 | 0.031 | 0.126 | 0.012 | 0.013 | -0.001 | -0.084 | 0.02 | 0.041 | -0.043 | -0.033 | 0.06
11 | BZW2 (UniProt Q9Y6E2) | 0.04 | -0.043 | 0 | -0.016 | -0.121 | -0.163 | -0.003 | -0.011 | -0.005 | 0.014 | 0.009 | -0.007 | 0.043 | 0.062 | -0.034 | 0.012 | 0.058 | -0.025 | 0.011 | 0.044
12 | ALDH2 (UniProt P05091) | 0.005 | 0.002 | -0.005 | -0.086 | -0.037 | 0.018 | -0.032 | -0.034 | -0.046 | 0.063 | 0.089 | 0.03 | 0.039 | 0.029 | -0.264 (active) | 0.044 | -0.011 | -0.012 | 0.016 | 0.003
13 | AAR2 (UniProt Q9Y312) | 0.039 | 0.02 | 0.021 | -0.002 | -0.062 | -0.012 | 0.104 | 0.024 | -0.074 | -0.035 | -0.01 | -0.026 | -0.032 | -0.035 | 0.074 | -0.018 | 0.021 | -0.105 | 0.018 | -0.023
14 | ATP1B3 (UniProt P54709) | 0.025 | 0.043 | -0.03 | -0.036 | 0.01 | 0.154 | -0.008 | -0.056 | -0.012 | -0.032 | 0 | -0.015 | -0.02 | 0.046 | -0.065 | 0.005 | -0.036 | -0.018 | -0.055 | -0.021
15 | ATP2A3 isoform 2 (UniProt Q93084) | 0.038 | -0.013 | 0.001 | -0.023 | 0.018 | -0.295 (active) | -0.044 | 0.005 | 0.012 | -0.009 | -0.024 | -0.001 | -0.013 | 0.004 | 0 | -0.004 | 0.032 | 0.042 | -0.01 | 0.011
16 | AGPAT1 (UniProt Q99943) | 0 | -0.083 | -0.051 | 0.012 | -0.109 | 0.06 | -0.005 | 0.02 | -0.006 | -0.017 | -0.037 | -0.029 | -0.014 | -0.03 | -0.052 | 0.017 | -0.004 | 0.004 | 0.005 | 0.047
